Results filed as inconclusive are left out. Where a call stands in place of a potency, no number is given. Unmarked numbers belong to inactive results. Active and inactive are the calls of the source. Calls come from the whole dose curve; as a rule, active = well fitted cell-killing curve with a large enough effect in the repeat runs; inconclusive = weak or mixed curves, or effect the other way; inactive = flat fitted curve, though single readings scatter.
Experiment: qHTS RealTime-Glo MT Cell Viability Assay in HepG2 cells - 0 hour (AID 1224889); note: nearly all actives have a fitted effect of over 50% in size
Details: RealTime-Glo luminescence; series mostly up to 76.8 µM
Text: U.S. Tox21 Program National Center for Advancing Translational Sciences [NCATS] NIH Chemical Genomics Center [NCGC] U.S. Environmental Protection Agency [EPA] National Institutes of Environmental Health Sciences [NIEHS] National Toxicology Program [NTP] U.S. Food and Drug Administration [FDA] Tox21 Assay Overview: Measure of cell viability is critical in the cell-base assay. Analysis of cell viability is necessary for the characterization of cell responses to cytotoxic drugs and environmental stress. A RealTime-Glo MT Cell Viability Assay to monitor cell viability in real time of continues cell culture during 40 hours of compound treatment was used to screen Tox21 10K library compounds in HepG2 cells. The RealTime-Glo MT Cell Viability Assay is a nonlytic, homogeneous, bioluminescent method to measure cell viability in real time using a simple, plate-based method. The assay involves adding NanoLuc luciferase and a cell-permeant prosubstrate to cells in culture. Viable cells reduce the proprietary prosubstrate to generate a substrate for NanoLuc luciferase. This substrate diffuses from cells into the surrounding culture medium, where it is rapidly used by the NanoLuc Enzyme to produce a luminescent signal. The signal correlates with the number of viable cells, making the assay well suited for cytotoxicity studies.
Tox21 Assay Protocol Summary: The mixture of HepG2 cell suspension and reagents were dispensed at 600cells/6 ul/well in 1536-well tissue culture treated black solid bottom plates using a Multidrop dispenser. After the assay plates were incubated at a 37 C/5% CO2 incubator for 5 hours, 23 nL of compounds dissolved in DMSO, positive and negative controls was transferred to the assay plate by a pintool work station. The plates were incubated at 37 C for 40 hours. The luminescence intensity were measured at 0h, 8h, 16h, 24h, 32h and 40h time points using ViewLux plate reader during compound treatment.

SMILES | Potency | activity change, negative = cytotoxicity
N#CCCOCCC#N | inactive | 
O=C1OC(O)C(C(Cl)Cl)=C1Cl (stereo not given) | inactive | 
Nc1ccc2c(S(=O)(=O)O)cccc2c1S(=O)(=O)O | inactive | 
CC(C)C(=O)C(C)C | inactive | 
O=C(Nc1ccccc1)c1cc(Cl)ccc1O | inactive | 
C1=CCCC1 | inactive | 
CCOC(=O)[C@H](O)[C@@H](O)C(=O)OCC | inactive | 
C/C(=N\[Si](C)(C)C)O[Si](C)(C)C | inactive | 
CCn1c2ccccc2c2ccccc21 | inactive | 
CC/C=C(\C)C=O | inactive | 
CCOc1ccc([N+](=O)[O-])cc1 | inactive | 
C=CC(=O)OCC(Br)CBr (stereo not given) | inactive | 
c1ccc(C[P+](c2ccccc2)(c2ccccc2)c2ccccc2)cc1 | inactive | 
COc1c(Br)cc(Br)c(C)c1Br | inactive | 
CSc1ccc(O)cc1C | inactive | 
CCCCCCCCCC[N+](C)(CCCCCCCCCC)CCC[Si](OC)(OC)OC | inactive | 
CC(=O)Nc1ccc(N=Nc2cc(C)ccc2O)cc1 | inactive | 
C=CC(=O)OCCOC1C2CCC1C1CC=CC12 (stereo not given) |  | 5.34% [at 15.8 µM]
CCN(CCC#N)c1ccc(N=Nc2ccc([N+](=O)[O-])cc2)cc1 | inactive | 
CCCCCCCCc1ccc(Nc2ccc(CCCCCCCC)cc2)cc1 | inactive | 

SMILES | Potency | activity change, negative = cytotoxicity
c1ccc2occc2c1 | inactive | 
CN(C)CCOc1ccc(/C(=C(/CCCl)c2ccccc2)c2ccccc2)cc1 | inactive | 
CCCCCCCCCCCCCCCCC(C(=O)O)C(O)(CC(=O)O)C(=O)O (stereo not given) | inactive | 
C=COCCCC | inactive | 
Cc1ccc2nc(-c3ccc(N)cc3)sc2c1S(=O)(=O)O | inactive | 
CCCCCCCCOC(=O)c1cc(O)c(O)c(O)c1 | inactive | 
O=C1OC(=O)c2cc(-c3ccc4c(c3)C(=O)OC4=O)ccc21 | inactive | 
O=c1[nH]cccc1O | inactive | 
S=C1NC=NC2N=CNC12 (stereo not given) | inactive | 
COCCC(=O)OC | inactive | 
CCCCCc1ccc(O)cc1 | inactive | 
O=C(Cl)c1ccc(Cl)cc1Cl | inactive | 
CCC(O)CO (stereo not given) | inactive | 
CCN(CC)c1ccc2c(c1)Oc1cc(N(CC)CC)ccc1C21OC(=O)c2ccccc21 | inactive | 
C=C[Si](C)(C)Cl |  | -16.4% [at 6.97 µM]
O=C1OCc2ccccc21 | inactive | 
CCCCNc1ccc(NCCCC)c2c1C(=O)c1ccccc1C2=O |  | 1.94% [at 15.8 µM]
Oc1ccc2c(c1)CCC2 | inactive | 
NCc1ccco1 | inactive | 
Nc1ccc(Oc2cccc(Oc3ccc(N)cc3)c2)cc1 | inactive | 

Source: PubChem BioAssay (Tox21)
